According to PubChem BioAssay AID933 (National Center for Advancing Translational Sciences (NCATS), 2007):
“And” between values parts separate entries of the source, which are not always exact repeats. Identical values can stand only once. Inconclusive results are not listed. A call without a number means that no potency is given here. Values without a mark were called inactive. The source made the active and inactive calls. The call rests on the fitted dose curve; in most records, active means well fitted activation curve with a large enough effect in the signal ratio, with a control signal flat; inconclusive means small, poorly fitted or top-dose-only effect, or a change in a side signal; inactive means flat fitted curve, though single readings scatter; the % refers to the signal ratio.

biological target: Thyrotropin receptor (Homo sapiens) (UniProt P16473); assay: Secondary Concentration-Response Assay for Agonists of the Thyroid Stimulating Hormone Receptor: HTRF Activity Detection; conditions: HEK293-TSHR cells, cAMP HTRF ratio, 30 min; series mostly up to 91.7 µM;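 on activation: HEK 293 cells stably expressing human TSHR with RO 20-1724 phosphodiesterase inhibitor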
In short: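 Orthogonal confirmation in a separate TSHR-transfected HEK 293 line: cells in medium with 10 % FCS and 100 uM RO 20-1724 got compound for 30 min at room temperature. cAMP was measured by HTRF (d2-cAMP/anti-cAMP antibody), 615/660 nm emission.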
Potency means the concentration at half of the fitted maximal effect.

Thyrotropin receptor (Homo sapiens), sequence (P16473 whole entry, looked up): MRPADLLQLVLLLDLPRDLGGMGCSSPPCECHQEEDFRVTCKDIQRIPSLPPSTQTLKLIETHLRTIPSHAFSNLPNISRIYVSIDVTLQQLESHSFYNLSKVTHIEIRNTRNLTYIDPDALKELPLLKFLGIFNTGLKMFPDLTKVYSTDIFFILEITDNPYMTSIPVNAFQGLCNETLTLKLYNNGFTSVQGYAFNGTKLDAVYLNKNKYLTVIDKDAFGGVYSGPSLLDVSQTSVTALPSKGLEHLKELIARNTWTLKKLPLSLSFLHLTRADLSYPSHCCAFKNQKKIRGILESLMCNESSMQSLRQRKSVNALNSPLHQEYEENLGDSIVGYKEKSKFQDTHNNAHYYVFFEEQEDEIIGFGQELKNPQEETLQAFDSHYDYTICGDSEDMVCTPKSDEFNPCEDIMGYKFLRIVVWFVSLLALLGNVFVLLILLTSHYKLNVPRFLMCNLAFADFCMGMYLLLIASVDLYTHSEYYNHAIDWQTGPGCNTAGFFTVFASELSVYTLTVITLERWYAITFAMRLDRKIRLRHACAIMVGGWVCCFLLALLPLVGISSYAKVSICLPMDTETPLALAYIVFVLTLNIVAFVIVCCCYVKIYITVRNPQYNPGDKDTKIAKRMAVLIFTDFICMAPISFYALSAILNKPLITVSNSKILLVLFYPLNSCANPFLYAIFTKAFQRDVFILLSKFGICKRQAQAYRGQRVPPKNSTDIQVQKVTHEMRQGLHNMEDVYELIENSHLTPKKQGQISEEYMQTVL

Row | Compound | Potency | activation
1 | CCCN1C(=O)c2ccccc2NC1c1ccc(OC)c(COc2cccc(OC)c2)c1 (stereo not given) | inactive | 
2 | N#Cc1ccc(C(=O)N(Cc2ccco2)Cc2cccs2)cc1 | inactive | 
3 | COc1ccc(C(=O)N(Cc2cccs2)Cc2cccs2)c(O)c1 | 15.8 µM (active) | 
4 | O=C(CN(c1ccc2c(c1)OCCO2)S(=O)(=O)c1ccccc1)NCc1ccco1 |  | -0.333% [at 0.00035 µM]
5 | Cc1cc(C)nc(N(C#N)CC(=O)N2CCC(C(N)=O)CC2)n1 |  | 1.28% [at 0.00035 µM]
6 | O=C1c2ccccc2N2C(=O)c3ccccc3[C@H]2N1c1ccccc1 | inactive | 
7 | C=C(C)Cn1c(-c2ccccc2)nc2ccccc21 |  | 0.0214% [at 0.00035 µM]
8 | COc1ccc(C2Nc3ccccc3C(=O)N2CCO)cc1COc1ccc(NC(C)=O)cc1 (stereo not given) | inactive | 
9 | O=C1c2ccccc2NC(c2ccc(OCc3ccccc3)c(OCc3ccccc3)c2)N1Cc1ccco1 (stereo not given) | inactive | 
10 | COc1cc(C2Nc3ccccc3C(=O)N2c2ccccc2OC)ccc1O (stereo not given) | inactive | 
11 | COc1ccc(C2Nc3ccccc3C(=O)N2Cc2ccccc2)cc1COc1ccc(NC(C)=O)cc1 (stereo not given) | 7.08 µM (active) and 3.55 µM (active) | 
12 | COc1ccc(N(C)S(=O)(=O)c2cccc(C(=O)NC3=NCCS3)c2)cc1 |  | 1.29% [at 0.00035 µM]
13 | Cc1ccccc1N1CCN(c2ncnc3c2cnn3Cc2ccc(Cl)cc2)CC1 |  | -0.314% [at 0.00035 µM]
14 | COc1ccc(-c2nc3ccccc3c(=O)n2Cc2ccccc2)cc1COc1ccc(NC(C)=O)cc1 | 8.91 µM (active) | 
15 | CCN(CC)CCN1C(=O)c2ccccc2NC1c1ccccc1F (stereo not given) | inactive | 
16 | COC(=O)C1=C(C)NC(C)=C(C(=O)OC)C1c1ccc(OC(=O)c2ccco2)cc1 |  | 0.436% [at 0.00035 µM]
17 | COc1ccc(CN(Cc2ccccc2)C(=O)c2ccc(NC(C)=O)cc2)cc1COc1ccc(NC(C)=O)cc1 | inactive | 
18 | CC(=O)Nc1ccc(C2Nc3ccccc3C(=O)N2C2CCCCC2)cc1 (stereo not given) | inactive | 

Row | Compound | Potency | activation
19 | O=C1c2ccccc2NC(c2ccccc2O)N1Cc1ccccc1 (stereo not given) | inactive | 
20 | COc1ccc2c(c1OC)C(=O)N1c3ccccc3C(=O)N(c3ccccc3)C21 (stereo not given) | inactive | 
21 | CCCCN1C(=O)c2ccccc2NC1c1ccc(OC)c(COc2ccc(NC(C)=O)cc2)c1 (stereo not given) | 20 µM (active) | 
22 | O=C1c2ccccc2NC(c2ccccc2Br)N1CCCN1CCOCC1 (stereo not given) | inactive | 
23 | CC1CCN(S(=O)(=O)c2cccc(C(=O)Nc3ccccn3)c2)CC1 |  | 0.1% [at 0.00035 µM]
24 | COc1ccc(CN(Cc2ccccc2)C(=O)c2ccco2)cc1COc1ccc(NC(C)=O)cc1 | 15.8 µM (active) | 
25 | COc1ccc(C2Nc3ccccc3C(=O)N2c2ccc(F)cc2)cc1Cn1nnc2ccccc21 (stereo not given) | inactive | 
26 | COc1ccc(C2Nc3ccccc3C(=O)N2Cc2ccccc2)cc1COc1ccc(C(N)=O)cc1 (stereo not given) | inactive | 
27 | COc1ccc(C2Nc3ccccc3C(=O)N2c2ccccc2)cc1COc1ccc(NC(C)=O)cc1 (stereo not given) | inactive | 
28 | CC1(C)c2ccccc2N2CCC(=O)NC21/C=C/c1ccco1 (stereo not given) |  | 0.369% [at 0.00035 µM]
29 | CN1C(=O)N(C)C2(c3ccccc3)Nn3c(s/c(=C/c4ccco4)c3=O)=NC12c1ccccc1 (stereo not given) |  | 0.345% [at 0.00035 µM]
30 | O=C(COC(=O)C12CC3CC(CC(C3)C1)C2)NCC1CCCO1 (stereo not given) | inactive | 
31 | CCN(CC)CCN1C(=O)c2ccccc2NC1c1ccc(OC)c(COc2ccc(NC(C)=O)cc2)c1 (stereo not given) | inactive | 
32 | Cc1ccc(C2Nc3ccccc3C(=O)N2Cc2ccco2)cc1 (stereo not given) | inactive | 
33 | CC(=O)Nc1ccc(OCc2cccc(C3Nc4ccccc4C(=O)N3Cc3ccco3)c2)cc1 (stereo not given) | inactive | 
34 | COc1ccc(C2Nc3ccccc3C(=O)N2c2ccc(C)cc2)cc1Cn1nnc2ccccc21 (stereo not given) | inactive | 
35 | CCN(CC)CCN1C(=O)c2ccccc2NC1c1cc(OC)c(OC)c(OC)c1 (stereo not given) | inactive | 
